HT1080NT lethal: qHTS for induction of synthetic lethality in tumor cells producing 2HG: qHTS for the HT-1080-NT fibrosarcoma cell line | HT-1080-NT fibrosarcoma viability, CellTiter-Glo ATP luminescence, 48 h | 360,000 tested, 1.6% active | Potency, µM (top dose mostly 46.1 µM), actives largely listed as cytotoxic;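 note: NT is the 2HG producing partner of a matched IDH1 knockdown line; nearly all actives have a fitted effect of over 55% in size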
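Viability of the 2HG-overproducing fibrosarcoma line after 48 hours of compound exposure at 37 degrees C was determined by luminescence with CellTiter-Glo, and concentration-effect curves were then fitted and categorized.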
TDP1 cell CPT: qHTS for Inhibitors of human tyrosyl-DNA phosphodiesterase 1 (TDP1): qHTS in cells in presence of CPT. chicken DT40 Tdp1-/-;hTDP1 cells + 20 nM CPT, ATP luminescence, 48 h. Potency, µM (highest dose often 46.2 µM), actives largely listed as inhibitors. 420,000 tested, 12% active; note: nearly all actives have a fitted effect of over 55% in size
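Cell growth measured by CellTiter-Glo luminescence after a minimum 48 h, 37 C compound exposure with 20 nM CPT in Tdp1-knockout DT40 cells stably expressing hTDP1, seeded 400/well; qHTS titration format.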
HT1080 IDH1KD tx: qHTS for induction of synthetic lethality in tumor cells producing 2HG: qHTS for the HT-1080-IDH1KD cell line. 360,000 tested, 2% active. Potency, µM (titrated, usually from 46.1 µM), hits mostly cytotoxic. AID 686971, 2013. HT-1080 IDH1 knockdown viability, ATP luminescence, 48 h
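Cytotoxicity counter-line: IDH1KD HT-1080, 48 h, CellTiter-Glo. Curves classed by r2, magnitude and activity.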
IL1B secr inh: qHTS for Inhibitors of Inflammasome Signaling: IL-1-beta AlphaLISA Primary Screen; THP-1 LPS/ATP IL-1B secretion, AlphaLISA, 16 h; hits give low values; activity change, % at 57.5 µM; 360,000 tested, 4.7% active; AID 743279, 2014; in the data active = activity change below about -50%; inconclusive = mostly about -30% to -49%
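Secreted IL-1B measured by AlphaLISA bead assay after 16 h compound exposure of THP-1 cells; compounds (final up to 57.5 uM) added 1 h before LPS (250 ng/mL) and ATP (1.25 mM) stimulation; lower signal means less secretion.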
ELG1 DNA repair: qHTS screen for small molecules that inhibit ELG1-dependent DNA repair in human embryonic kidney (HEK293T) cells expressing luciferase-tagged ELG1; 330,000 tested, 2.3% active; Potency, µM (highest dose often 46.1 µM), hits mostly inhibitors; HEK293T ELG1-luciferase reporter, luminescence, 16 h; DNA damage induced by 5-fluorouridine; note: nearly all actives have a fitted effect of over 55% in size
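In this reporter screen, reduction of luminescence relative to DMSO vehicle indicated activity. Compounds and 5-fluorouridine were added together to 2,000 cells per well, incubated for 16 hr at 37 °C, then developed with ONE-Glo.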
DT40 TDP1 no CPT: qHTS for Inhibitors of human tyrosyl-DNA phosphodiesterase 1 (TDP1): qHTS in cells in absence of CPT; DT40 Tdp1-/- hTDP1 cells, no CPT, ATP luminescence, 48 h; Potency, µM (series often up to 46.2 µM), actives largely listed as inhibitors; 420,000 tested, 15% active; AID 686978, 2013; note: nearly all actives have a fitted effect of over 55% in size
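Chicken DT40 Tdp1-/- cells complemented with human TDP1, screened without camptothecin (DMSO vehicle only), 400 cells/well. Compounds pin-transferred, cells incubated at 37 °C for at least 48 hr. Growth read as ATP-dependent luminescence (CellTiter-Glo, 30 min at RT).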
A number is an active result; i = inactive; ? = inconclusive; nt = no result shown; ! = a repeat was not active; [ ] = dose if it differs, or a comment. Shown are actives, neighbours in structure and some others; about 19% of the full set was active somewhere. Unless noted, calls come from the whole dose curve; as a rule, active = well fitted curve in the direction sought with a large enough effect; inconclusive = small, poorly fitted or top-dose-only effect, or another doubt; inactive = no such curve, though single readings can be large; an effect the other way counts as inactive or inconclusive.

SMILES | HT1080NT lethal | TDP1 cell CPT | HT1080 IDH1KD tx | IL1B secr inh | ELG1 DNA repair | DT40 TDP1 no CPT
COc1ccccc1CNc1ncnc2ccc(-c3cccnc3)cc12 | nt | ? | nt | nt | nt | 21µM
CN1CCN(c2ccc(S(=O)(=O)N3CCCCC3)cc2NC(=O)c2ccc3ccccc3c2)CC1 | i | ? | ? | -92 | ? | ?
Cc1ccc(-c2nc(CS(=O)(=O)CC(=O)N3CCN(c4ccccc4)CC3)c(C)o2)cc1 | nt | ? | nt | nt | nt | 23µM
Cn1c(=O)c(-c2ccc(F)cc2)nc2cnc(OCc3ccccc3)nc21 | nt | i | nt | nt | nt | i
O=C(NC1CCCC1)c1ccc2c(c1)N(Cc1ccccc1F)C(=O)c1ccccc1S2 | nt | ? | nt | nt | nt | 15µM
COc1ccc(NS(=O)(=O)c2ccc(C)c(C(=O)NCCCn3ccnc3)c2)cc1 | i | i | i | i | nt | i
O=C(NCCc1ccccn1)c1nc(Cn2ccc([N+](=O)[O-])n2)no1 | i | i | i | i | i | i
CC(Oc1ccccc1)C(=O)N1CCN(Cc2cc(=O)n3nc(-c4ccccc4Cl)sc3n2)CC1 (stereo unspecified) | nt | i | nt | nt | nt | ?
Fc1cccc(NC(=S)N2CCCC2)c1 | i | i | i | i | i | i
COc1ccccc1Cc1c(-c2ccc(C#N)cc2)nc2ccc(C)cn12 | ? | ? | ? | ? | nt | 18µM
COc1ccc(Nc2ncnc3onc(C)c23)cc1Cl | nt | i | nt | nt | nt | ?
CCc1nc2c(OCc3ccc(Cl)cc3)cccn2c1N(C)C(=O)c1cccs1 | ? | ? | ? | i | nt | ?
CCOC(=O)C1NN=C(C(=O)c2ccc(C)cc2)C1c1ccc(C)cc1 (stereo unspecified) | i | 18µM | i | ? | i | 21µM
CN1CCN(C(=O)Nc2ccc([N+](=O)[O-])cc2)CC1 | i | i | i | i | i | i
CC(C)c1cc(/C=C(\C#N)C(=O)NCCCc2ccccc2)cc(C(C)C)c1O | nt | 20.6µM | nt | nt | nt | 20.6µM
O=C(NC1CC2CCCC(C1)N2C(=O)Nc1ccccc1F)C1CC1 (stereo unspecified) | i | i | i | i | i | ?
Cc1ccc(C(=O)NCCn2c(N)c(C#N)c3nc4ccccc4nc32)cc1 | i | i | i | i | i | i
O=C(C1=NOC(CNc2ncc(C(F)(F)F)cc2Cl)C1)N1CCOCC1 (stereo unspecified) | i | 0.461µM | i | i | i | i
COc1ccc(N2CCN(CC(=O)N3CCC(C)CC3)CC2)cc1 | i | i | i | i | i | i
O=C(CSc1nc2c([nH]c3ccccc32)c(=O)n1-c1ccccc1F)Nc1cccc(Cl)c1 | nt | ? | nt | nt | nt | 21µM
COc1ccc2cc(CN(Cc3cccnc3)Cc3nnnn3Cc3ccccc3)c(=O)[nH]c2c1 | i | ? | i | i | ? | ?
O=C(O)CSc1nc2ccc(NC(=O)COc3ccc(Cl)cc3)cc2s1 | nt | i | nt | nt | nt | i
CCN(CC)S(=O)(=O)c1ccc(C)c(NC(=O)Cn2cnc3cc([N+](=O)[O-])ccc3c2=O)c1 | i | ? | i | i | 16µM | ?
CC(=O)c1ccc(NS(=O)(=O)c2ccc([N+](=O)[O-])cc2)cc1 | i | i | i | i | nt | i
COC(=O)[C@]1(Cc2ccccc2)N[C@H](c2ccc(SC3CCCCC3)c(OC)c2)[C@@H]2C(=O)N(C)C(=O)[C@@H]21 | i | ? | i | i | i | ?
SMILES | HT1080NT lethal | TDP1 cell CPT | HT1080 IDH1KD tx | IL1B secr inh | ELG1 DNA repair | DT40 TDP1 no CPT
CCOC(=O)c1cc(-c2ccccc2)n(CC(=O)NC(C)(C)C)c1C | i | ? | i | i | i | ?
CCCCCCn1c(N2CCN(c3ccccc3)CC2)nc2c1c(=O)n(C)c(=O)n2C | i | ? | i | i | i | 21µM
CCOc1ccc(-n2nc(CO)c(C(=O)NCCCc3ccccc3)n2)cc1 | nt | 14.6µM | nt | nt | nt | 23.1µM
Cc1cc(N/N=C2/CCCc3ccccc32)nc2ccccc12 | ? | ? | i | i | ? | 10µM
CC(=O)N1CCc2c(sc3c2c(=O)n(-c2ccccc2)c(=O)n3CC(=O)Nc2ccccc2)C1 | nt | i | nt | nt | nt | i
Cc1nnc(-c2ccc(Oc3ccc(Cl)cc3)c([N+](=O)[O-])c2)o1 | i | ? | i | i | i | 23.1µM
CCOc1ccc2nc(NC(=O)Cn3[nH]c(=O)c4ccccc4c3=O)sc2c1 | i | 23µM | i | i | ? | 23µM
CC(=O)Nc1cccc(/C(C)=N/NC(=O)c2ccc(O)cc2)c1 | i | i | i | i | i | i
CC(C)(C)NC(=O)NC12CC3CC(CC(C3)C1)C2 | i | i | i | i | i | i
COc1ccc(NC(=O)CN(C)CC(=O)Nc2ccc(N3CCOCC3)cc2)c([N+](=O)[O-])c1 | i | i | i | i | i | ?
Cc1c(C(=O)OC2CCCC2C)[nH]c2c1C(=O)CCC2 (stereo unspecified) | i | 20.6µM | i | i | ? | ?
C=CCNc1ncnc2c1cnn2-c1ccc(C)cc1C | i | i | i | i | i | ?
Cc1ccc(S(=O)(=O)NCC(=O)OCC(=O)NCc2ccco2)cc1 | i | i | i | i | i | i
CN(C)CCN(Cc1cccs1)c1ccccn1 | i | ? | i | i | i | 24µM!
Cc1c(Cl)cccc1NC(=O)c1cnc2sc(N3CCCC3)nn2c1=O | nt | i | nt | nt | nt | i
CC1=C(C(=O)Nc2ccc(Cl)cc2)C(C(C)C)n2nc(SCc3ccc(Cl)cc3)nc2N1 (stereo unspecified) | nt | 16µM | nt | nt | nt | 23µM
Nc1nnc(CC(=O)N/N=C/c2ccc(-c3ccc(F)cc3)o2)s1 | i | i | i | -51 | i | i
CC1(C)CC2(CCCN(CC(O)(c3ccccc3)c3ccccc3)C2)CCO1 (stereo unspecified) | i | ? | i | i | ? | ?
CC1=C(C(=O)OCCOc2ccccc2)C(c2coc3ccccc3c2=O)C2=C(CCCC2=O)N1 (stereo unspecified) | i | i | i | i | i | ?
CCn1c2ccccc2c2nc3cc(S(=O)(=O)N4CCOCC4)ccc3nc21 | i | 15µM | i | ? | ? | 13µM
CCOC(=O)c1nc(Nc2ccccc2OC)c2ccccc2n1 | nt | 11.6µM | nt | nt | nt | 2.59µM

Source: PubChem
